Inconclusive results are not listed. Values without a mark were called inactive. The source made the active and inactive calls. Calls follow the shape of the dose curve; as a rule, active = well fitted cell-killing curve with a large enough effect in the repeat runs; inconclusive = weak or mixed curves, or effect the other way; inactive = no such curve, though single readings can be large or run the other way. Where a SMILES comes first, the peptide text is derived from it.
Test: qHTS assay to identify small molecule agonists of the RXR signaling pathway - cell viability counter screen (AID 1159529); also: nearly all actives have a fitted effect of over 50% in size
Settings: RXR-alpha-bla HEK293T viability, CellTiter-Glo, 16 h; series mostly up to 76.8 µM
From the text: National Center for Advancing Translational Sciences [NCATS]
NIH Chemical Genomics Center [NCGC]
U.S. Environmental Protection Agency [EPA]
National Institutes of Environmental Health Sciences [NIEHS]
National Toxicology Program [NTP]
U.S. Food and Drug Administration [FDA]
The Retinoid X receptor (RXR), a nuclear hormone receptor expressed in liver, spleen, placenta, epidermis, central nervous system. These receptors are able to form homo and heterodimers with other nuclear receptors and due to this heterodimerizing ability, RXR functions as master regulators producing diverse physiological effects. Three subtypes of RXR exist; alpha, beta and gamma. Retinoid X receptor alpha (RXR-alpha) has potential roles in metabolic signaling pathways, skin alopecia, dermal cysts, cardiac development, insulin sensitization etc. Therefore screening environmental chemicals on RXR-alpha signaling can be used for the studies focused on such therapeutic applications. For quantification of RXR-alpha ligands signaling, GeneBLAzer RXR alpha-UAS-bla HEK 293T (Life Technologies, Carlsbad, CA) cells containing a beta-lactamase reporter-gene under control of Retinoid X receptor-alpha response element were used to screen Tox21 10K library. The cytotoxicity of the Tox21 compound library against the RXR-alpha HEK 293T cell line was tested in parallel by measuring cell viability using CellTiter-Glo assay (Promega Corporation, Madison, WI) in the same wells.
Tox21 Assay Protocol Summary:
RXR-alpha HEK 293T cells were dispensed at 2,000 cells/6 uL of assay medium containing 2% charcoal-stripped FBS using a Multidrop Combi (ThermoFisher Scientific, Waltham, MA) dispenser. The assay was performed in black wall/clear-bottom 1536-well plates (Greiner Bio-One North America Inc. Monroe, NC). Tetraoctyl ammonium bromide was used as a positive control in the cytotoxicity screen. After the assay plates were incubated at 37 C and 5% CO2 for 5 hr, 23 nL of compounds dissolved in DMSO, positive control or DMSO only were transferred to the assay plate by a Pintool station (Kalypsys, San Diego, CA). The assay plates were incubated at 37 C and 5% CO2 for 16 hr. One uL of LiveBLAzer B/G FRET substrate (Life Technologies) was added using a Flying Reagent Dispenser (FRD) (Aurora Discovery, San Diego, CA) and the plates were incubated at room temperature for 2 hr. Fluorescence intensity (405 nm excitation, 460/530 nm emission) was measured using an Envision plate reader (PerkinElmer, Shelton, CT). For cytotoxicity, 4 uL/well of CellTiter-Glo reagent was added into the assay plates using an FRD. After 30 min incubation at room temperature, the luminescence intensity was measured using a ViewLux plate reader (PerkinElmer).
% is scaled to controls: 0 for no effect and ±100 for the full control effect.

SMILES | outcome | activity change, negative = cytotoxicity
NCc1ccc(S(N)(=O)=O)cc1 | inactive | 
CC/C=C\CCOC(=O)c1ccccc1O | inactive | 
CCCC(=O)OC/C=C(\C)CCC=C(C)C | inactive | 
O=C1c2ccccc2C(=O)c2cc(Cl)ccc21 |  | 5.38% [at 6.97 µM]
CCOc1cccc(N)c1 | inactive | 
CCCCCCCCCCCCCBr | inactive | 
CCCCOC(=O)[C@H](C)O | inactive | 
C=CC(=O)OCC1CCCO1 (stereo not given) | inactive | 
C=CCCCC | inactive | 
Cc1ccc(N)cc1S(=O)(=O)O | inactive | 
O=C1NC(c2ccccc2)(c2ccccc2)C(=O)N1COP(=O)(O)O | inactive | 
COS(=O)(=O)O | inactive | 
CC(=O)N[C@@H](CO)C(=O)N[C@@H](CC(=O)O)C(=O)N[C@@H](CCCCN)C(=O)N1CCC[C@H]1C(=O)O (Ac-SDKP-OH) | inactive | 
Cc1ccc(C(=O)O)cc1[N+](=O)[O-] | inactive | 
O=C(CCCCC(=O)Nc1c(I)cc(I)c(C(=O)O)c1I)Nc1c(I)cc(I)c(C(=O)O)c1I | inactive | 
CCOC(=O)CC1(C)OCC(C)O1 (stereo not given) | inactive | 
CC(C)c1ccc(C=O)cc1 | inactive | 
O=S(=O)(O)c1ccc2c(N=Nc3ccc(S(=O)(=O)O)c4ccccc34)c(O)c(S(=O)(=O)O)cc2c1 |  | 0.355% [at 6.97 µM]
COc1c2occc2c(OC)c2c(=O)cc(C)oc12 | inactive | 
CC(C)Cn1cnc2c1c(=O)n(C)c(=O)n2C | inactive | 

SMILES | outcome | activity change, negative = cytotoxicity
Cc1cccc(Cl)c1 | inactive | 
Cc1c(NC(=O)c2cccnc2)c(=O)n(-c2ccccc2)n1C | inactive | 
OC[C@@H](O)C(O)[C@@H](O)CO (stereo not given in full) | inactive | 
C=C(C)[C@@H]1CC=C(C)C(=O)C1 | inactive | 
CO[Si](CCCn1c(=O)n(CCC[Si](OC)(OC)OC)c(=O)n(CCC[Si](OC)(OC)OC)c1=O)(OC)OC | inactive | 
CCCCCc1cccc(=O)o1 | inactive | 
c1ccc(-c2nn[nH]n2)cc1 | inactive | 
CC(S)C(C)S (stereo not given) | inactive | 
CC1=NN(c2ccc(S(=O)(=O)O)cc2)C(=O)C1 | inactive | 
COC(=O)c1cccc(Cl)c1 | inactive | 
CCN1CCCC1CN (stereo not given) | inactive | 
CN1CCOC(c2ccccc2)c2ccccc2C1 (stereo not given) | inactive | 
Cc1c(Cl)cccc1Cl | inactive | 
CN(C)CCN(C)CCO | inactive | 
CC(C)C1OCCN1CCOC(=O)NCCCCCCNC(=O)OCCN1CCOC1C(C)C (stereo not given) | inactive | 
COC(=O)c1ccccc1C(=O)O | inactive | 
Cc1cc(-c2ccccc2)nnc1NCCN1CCOCC1 | inactive | 
[O]=[Mo](=[O])=[O] |  | -1.21% [at 15.8 µM]
CCC(C(=O)OCCN1CCOC(c2ccccc2)C1C)c1ccccc1 (stereo not given) | inactive | 
CCCCCCCCCCCCCCCCCCOCCO |  | -0.661% [at 15.8 µM]

Reference: PubChem BioAssay (Tox21)
